High-throughput results deposited in PubChem BioAssay by several laboratories.
In the library only some 3.2% were active in any assay of this set; here they are far more common.
Mcl1 Bid PPI = Mcl-1/Bid binding inhibitors, primary screen, biochemical, TR-FRET, 1536-well. Induced myeloid leukemia cell differentiation protein Mcl-1 (Homo sapiens), Q07820. TR-FRET Mcl-1/Bid-Dy647 peptide binding. inhibition, % at 21.7 µM. 220,000 compounds, 0.97% hits;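 active = compounds that cut the binding signal by more than half at the single screening dose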;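 also: His-tagged Mcl-1 with europium anti-His antibody binding Bid BH3 peptide; 0% = Mcl-1 plus peptide wells and 100% = peptide-only wells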
Target sequence (Q07820 whole entry, looked up): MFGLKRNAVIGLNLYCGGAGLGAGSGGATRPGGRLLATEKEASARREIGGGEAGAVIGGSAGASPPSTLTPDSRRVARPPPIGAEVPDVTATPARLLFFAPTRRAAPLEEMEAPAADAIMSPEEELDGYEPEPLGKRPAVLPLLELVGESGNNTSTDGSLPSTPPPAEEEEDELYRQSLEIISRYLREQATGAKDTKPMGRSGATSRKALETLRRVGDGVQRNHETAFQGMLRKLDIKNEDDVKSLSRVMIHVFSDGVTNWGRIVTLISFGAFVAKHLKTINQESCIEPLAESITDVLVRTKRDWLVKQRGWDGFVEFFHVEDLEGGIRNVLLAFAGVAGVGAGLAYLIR
Bim-Mcl-1 = inhibitors of Bim peptide binding to Mcl-1, primary screen, biochemical, bead-based flow cytometry, multiplex; Induced myeloid leukemia cell differentiation protein Mcl-1 (Homo sapiens), Q07820; Bim peptide-Mcl-1 binding; inhibition, % at 10 µM; 190,000 compounds, 0.1% hits; AID 1009, 2008; in the data active = inhibition above about 40%;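 also: 0% = no compound tracer wells and 100% = peptide blocker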
NCF1 inh = p47phox/p22phox peptide binding inhibitors, primary screen, biochemical, uHTS, NADPH oxidase regulatory subunit. 220,000 compounds, 0.53% hits. inhibition, % at 24.7 µM. fluorescence polarization, 2 h. Neutrophil cytosol factor 1 (Homo sapiens), P14598;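 active = inhibition above about 30%, limit read from the data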;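 also: 0% = p47phox with labelled peptide and 100% = labelled peptide alone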
14-3-3 Bad PPI = inhibitors of 14-3-3 zeta/Bad binding, primary screen, biochemical, TR-FRET, bovine 14-3-3 zeta | 220,000 compounds, 0.71% hits | inhibition, % at 21.7 µM | TR-FRET 14-3-3zeta/Dy647-pBad peptide displacement, 1 h | 14-3-3 protein zeta/delta (Bos taurus), P63103;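 active = inhibition above about 70%, limit read from the data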;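 also: 0% = full 14-3-3 plus peptide FRET controls and 100% = background without 14-3-3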
Target sequence (P63103 whole entry, looked up): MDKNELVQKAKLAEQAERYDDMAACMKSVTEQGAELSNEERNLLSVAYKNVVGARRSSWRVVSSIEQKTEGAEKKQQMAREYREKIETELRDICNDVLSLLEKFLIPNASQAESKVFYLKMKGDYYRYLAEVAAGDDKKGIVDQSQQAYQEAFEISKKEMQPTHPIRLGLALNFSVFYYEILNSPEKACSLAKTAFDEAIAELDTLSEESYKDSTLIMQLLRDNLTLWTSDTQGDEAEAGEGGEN
Mcl1 Noxa PPI = Mcl-1/Noxa binding inhibitors, primary screen, biochemical, TR-FRET, 1536-well; Induced myeloid leukemia cell differentiation protein Mcl-1 (Homo sapiens), Q07820; TR-FRET Mcl-1/Noxa peptide binding, 2 h; inhibition, % at 21.7 µM; 220,000 compounds, 1.5% hits; AID 1022, 2008;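 active = compounds that cut the protein-peptide binding signal by more than 50% relative to plate controls in a single-dose test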;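 also: His-tagged Mcl-1 with rhodamine Noxa BH3 peptide and terbium anti-His antibody; 0% = Mcl-1 plus Noxa peptide wells and 100% = peptide-only wells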
* marks the source's active call; other numbers are inactive results; [ ] = remark or other dose.

O=C(NCc1cccnc1)Nc1ccc(F)cc1F was read as Mcl1 Bid PPI -6, Bim-Mcl-1 0, NCF1 inh -8, 14-3-3 Bad PPI 87* and Mcl1 Noxa PPI 2.
Screening COc1cc(/C=C2\C(=O)N(C)C(=S)N2C)ccc1O returned Mcl1 Bid PPI -18, Bim-Mcl-1 -2, NCF1 inh -62, 14-3-3 Bad PPI -6 and Mcl1 Noxa PPI 8.
For O=C(O)c1ccc(Nc2nc(-c3cc4ccccc4oc3=O)cs2)cc1O the results were Mcl1 Bid PPI -87, Bim-Mcl-1 0, NCF1 inh -71, 14-3-3 Bad PPI 40 and Mcl1 Noxa PPI 97*.
For N#Cc1ccc(-c2cccnc2)nc1SCC(=O)Nc1sc2c(c1C#N)CCC2 the results were Mcl1 Bid PPI 40, Bim-Mcl-1 1, NCF1 inh -30, 14-3-3 Bad PPI 19 and Mcl1 Noxa PPI 60*.
COc1ccc(NC(=O)/C(=C/c2cccs2)NC(=O)c2ccco2)cc1 was read as Mcl1 Bid PPI -20, NCF1 inh -7, 14-3-3 Bad PPI -1 and Mcl1 Noxa PPI -8.
`CCOC(=O)c1ccc(NC(=O)NCc2ccc(OC)cc2)cc1` gave Mcl1 Bid PPI -19, Bim-Mcl-1 0, NCF1 inh -7, 14-3-3 Bad PPI 79* and Mcl1 Noxa PPI 2.
Screening Cc1ccc(C(=O)NNC2=Nc3cccc4cccc2c34)cc1 returned Mcl1 Bid PPI 20, Bim-Mcl-1 -5, NCF1 inh -35, 14-3-3 Bad PPI -2 and Mcl1 Noxa PPI 67*.
For Cc1ccc2nc(-c3ccc(NC(=O)CCN4C(=O)c5ccccc5C4=O)cc3)sc2c1 the results were Mcl1 Bid PPI 56*, Bim-Mcl-1 -2, NCF1 inh -2, 14-3-3 Bad PPI 40 and Mcl1 Noxa PPI 49.
`CC(C)C1Nc2ccc(S(N)(=O)=O)cc2C2C=CCC21` (centres undefined) gave Mcl1 Bid PPI -39, Bim-Mcl-1 0, NCF1 inh -14, 14-3-3 Bad PPI 1 and Mcl1 Noxa PPI 42.
Screening CC(Oc1ccccc1)C(=O)N1CCN=C1SCc1ccc(F)cc1 (centres undefined) returned Mcl1 Bid PPI 6, NCF1 inh 3, 14-3-3 Bad PPI 3 and Mcl1 Noxa PPI 3.
Screening CC1(C)C2CCC(C2)C1(C)NC(=O)CNCC1CCCCC1 (centres undefined) returned Mcl1 Bid PPI 35, Bim-Mcl-1 -1, NCF1 inh 2, 14-3-3 Bad PPI 26 and Mcl1 Noxa PPI 30.
Screening O=C(CCC(=O)c1ccc(Oc2ccccc2)cc1)Nc1cccc(Cl)c1 returned Mcl1 Bid PPI 98*, Bim-Mcl-1 -9, NCF1 inh -5, 14-3-3 Bad PPI 1 and Mcl1 Noxa PPI 7.
O=C(CN1C(=O)NC2(CCCCCCC2)C1=O)N1CCc2ccccc2C1 was read as Mcl1 Bid PPI -4, Bim-Mcl-1 0, NCF1 inh -6, 14-3-3 Bad PPI -15 and Mcl1 Noxa PPI 3.
`CCOc1cccc(C(=O)Nc2ccc(N(CC)CC)cc2)c1` gave Mcl1 Bid PPI -30, Bim-Mcl-1 0, NCF1 inh -15, 14-3-3 Bad PPI 6 and Mcl1 Noxa PPI 65*.
Screening COc1cccc(/C=N/Nc2ncnc3c2[nH]c2ccc(C)cc23)c1OC returned Mcl1 Bid PPI 35, NCF1 inh 30, 14-3-3 Bad PPI 88* and Mcl1 Noxa PPI 100*.
`Cc1ccc(S(=O)(=O)Nc2csc(C)c2C(=O)O)cc1` gave Mcl1 Bid PPI 19, NCF1 inh -20, 14-3-3 Bad PPI 73* and Mcl1 Noxa PPI 54*.
For Fc1ccccc1SCc1nnc(-c2ccccc2Br)o1 the results were Mcl1 Bid PPI -19, Bim-Mcl-1 -3, NCF1 inh -7, 14-3-3 Bad PPI -23 and Mcl1 Noxa PPI -4.
Screening Cc1nc(/C(N)=N/OC(=O)Cc2ccccc2)no1 returned Mcl1 Bid PPI -14, Bim-Mcl-1 0, NCF1 inh -8, 14-3-3 Bad PPI -7 and Mcl1 Noxa PPI -12.
Screening O=C1Nc2ccccc2N(O)N1c1cc(-c2ccc(Cl)cc2)[nH]n1 returned Mcl1 Bid PPI -11, Bim-Mcl-1 3, NCF1 inh -9, 14-3-3 Bad PPI -3 and Mcl1 Noxa PPI -3.
For Cc1ccc(NC(=O)NNC(=O)C2CCN(Cc3ccc(F)cc3Cl)CC2)cc1 the results were Mcl1 Bid PPI -13, Bim-Mcl-1 -1, NCF1 inh -2, 14-3-3 Bad PPI -4 and Mcl1 Noxa PPI 16.
Cc1cccc(NC(=O)Cn2nnc3ccccc32)c1 was read as Mcl1 Bid PPI -33, Bim-Mcl-1 2, NCF1 inh -9, 14-3-3 Bad PPI -6 and Mcl1 Noxa PPI -6.
For Cc1ccc(C(=O)N/N=C\c2ccc(-c3ccc(Cl)cc3)o2)cn1 the results were Mcl1 Bid PPI 9, NCF1 inh 6, 14-3-3 Bad PPI 3 and Mcl1 Noxa PPI 15.
`Cc1cc2[nH]c3c(c[n+](C)c4ccccc34)c2cc1C` gave Mcl1 Bid PPI -42, Bim-Mcl-1 20, NCF1 inh 50*, 14-3-3 Bad PPI 24 and Mcl1 Noxa PPI 33.
For CCOC(=O)CCn1c2nc(C)cc(C)c2c(=O)n1-c1ccccc1 the results were Mcl1 Bid PPI -47, Bim-Mcl-1 0, NCF1 inh 34* and Mcl1 Noxa PPI -3.
Screening COc1cccc(/C=c2/s/c(=C(\C#N)C(=O)N3CCOCC3)n(-c3ccccc3)c2=O)c1 returned Mcl1 Bid PPI 53*, Bim-Mcl-1 3, NCF1 inh 12, 14-3-3 Bad PPI 76*[fluorescence artefact?] and Mcl1 Noxa PPI 43.
Cc1cc(/C=c2\sc3nc4ccccc4n3c2=O)c(C)n1-c1ccc(C(=O)O)cc1 was read as Mcl1 Bid PPI -12, Bim-Mcl-1 0, NCF1 inh -70, 14-3-3 Bad PPI 18 and Mcl1 Noxa PPI 65*.
Screening CC(Cn1cnc2ccccc21)C(=O)O (centres undefined) returned Mcl1 Bid PPI -8, Bim-Mcl-1 0, NCF1 inh -5, 14-3-3 Bad PPI -7 and Mcl1 Noxa PPI 13.
For O=C(O)CCc1nc(-c2cccs2)no1 the results were Mcl1 Bid PPI -5, Bim-Mcl-1 -5, NCF1 inh -3, 14-3-3 Bad PPI 1 and Mcl1 Noxa PPI 84*.
For Cc1cccc(/C=C/C(=O)c2cc(Br)ccc(=O)c2O)c1 the results were Mcl1 Bid PPI 12, Bim-Mcl-1 3, NCF1 inh -28, 14-3-3 Bad PPI 12 and Mcl1 Noxa PPI 10.
Screening Cc1cc(C=NCCCO)c(C)n1-c1cc(Cl)ccc1Cl returned Mcl1 Bid PPI -8, Bim-Mcl-1 -3, NCF1 inh 1, 14-3-3 Bad PPI 10 and Mcl1 Noxa PPI 10.
For CC(C)OC(=O)/C(C#N)=C/c1cn(Cc2ccccc2)c2ccccc12 the results were Mcl1 Bid PPI -2, Bim-Mcl-1 -4, NCF1 inh -7, 14-3-3 Bad PPI -13 and Mcl1 Noxa PPI -11.
